The panel holds about 83,000 compounds, 20% with a hit somewhere; the sample as a whole holds those more often.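 Compound tested at a single concentration for 48 hours in 96-well plates; a percent growth value below 10 was scored as active.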 Values without a mark were called inactive. The source made the active and inactive calls.

The results in this text go back to PubChem BioAssay (NCI).

For the test, the system named is EKVX NSCLC. The test is described as follows: NCI-60 one-dose screen, 48 h (100 = growth as untreated, 0 = no growth, -100 = all killed). The following applies: 10 µM unless noted. The protocol: Growth inhibition of the EKVX human Non-Small Cell Lung tumor cell line is measured as a screen for anti-cancer activity. Cells are grown in 96 well plates and exposed to the test compound for 48 hours. Compounds are tested at a single concentration, which is 10^-5 M for most compounds. The reported endpoint is percent growth (GI% or GIPRCNT), where numbers from 0 - 100% represent growth inhibition, and numbers from -100% - 0 represent cell death. For example, a value of 40 represents 60% growth inhibition. A value of 0 means no net growth occurred over the course of the experiment. A value of -40 indicates 40% of cells at the beginning of the experiment died by the end of the experiment. A value of -100 means all cells are dead at the end of the experiment.
NCI-60 Human Tumor Cell Lines Screen was performed using the standard one-dose NCI protocol, which is described in more detail at https://dtp.cancer.gov/discovery_development/nci-60/default.htm.
Compounds with GIPRCNT values below 10 were considered active. Activity score was based on GIPRCNT using the following formula: […]
Score is 0 for GIPRCNT values of 100 or above, 50 for GIPRCNT values of 0, and 100 for GIPRCNT values of -100.
Regarding `CN(C)c1ccc(-c2cc(-c3c[nH]c4ccccc34)nc(N)c2C#N)cc1`, the growth was 61.8%.

Take `CN(C)S(=O)(=O)c1ccc(-c2nc(C(Cl)Cl)nc3cc(-c4ccccc4)nn23)cc1`: the growth is 80%.

Turning to `COC(=O)[C@@H](Cc1c[nH]c2ccccc12)NC(=O)CCCCOc1cc(O)c2c(=O)cc(-c3ccccc3)oc2c1`, the growth was 86.8%.

As for `CC(Nc1ncnc2ccc(-c3cnc4cnccn34)cc12)c1ccccc1` (stereo not given), the growth is 30.4%.

Take `O=S(=O)(NCCCNc1nccc(-c2[nH]c(-c3ccccc3)nc2-c2ccc(F)c(O)c2)n1)c1ccccc1`: the growth was 102%.

`C#Cc1nc(/C=C/C(=O)NO)cs1`: the growth is 85.2%.

`COc1cc(/C=N\NC(=O)c2ccc3nc(-c4ccc(Br)cc4)[nH]c3c2)cc(OC)c1OC`: the growth was 78.2%.

With `CCN1CCN(c2ccc(NC(=O)Nc3ccc4c(ccn4-c4ccnc(C(=O)NC)c4)c3)cc2C(F)(F)F)CC1`, the growth is 86.3%.

In the case of `CCN(CC)CCOc1ccc(C(=C(C)c2ccc(OC)cc2)c2ccc(OCCN(CC)CC)cc2)cc1`, the growth is 39.1%.

With `Cn1ncc2ncc(-c3ccc4ncc(C#N)c(N5CCc6cc(F)c(Cl)cc65)c4c3)cc21`, the growth is 11.3%.

`CC(=O)c1cc(C(=O)N2c3ccccc3Sc3ccccc32)n2c1ccc1ccccc12`: the growth is 78.4%.

As to `O=S1SC(c2ccccc2)=NN1c1cc(F)cc(F)c1` (stereo not given), the growth is 38%.

As to `C#C[C@]1(O)CC[C@H]2[C@@H]3CC=C4c5sc(N6CCN(C)CC6)nc5CC[C@]4(C)[C@H]3CC[C@@]21C`, the growth is 68.5%.

For `O=C(N/N=C\c1ccc([N+](=O)[O-])cc1)c1ccc2nc(-c3ccc(Br)cc3)[nH]c2c1`, the growth is 45.4%.

In the case of `O=c1c2cc(-c3ccc(F)cc3F)ccc2n(O)c(=O)n1-c1cccc(C(F)(F)F)c1`, the growth was 4.46% (active).

For the molecule `CN1CCN(CCNc2nc(-c3cccc(NS(=O)(=O)c4cccc5c(N(C)C)cccc45)c3)cs2)CC1`, the growth is 50%.

On to `O=C(CCCCCCNC(=O)C(O)(O)C(F)(F)F)Nc1ccc(Cl)cc1`, for which the growth is 39.2%.

As to `O=C(CSc1nnc(-c2cccs2)n1-c1ccccc1)Nc1ccccc1F`, the growth is 94.6%.

For `COC(=O)CNC(=O)c1cccc(-c2cc(=O)c3c(OC)c(OC)c(OC)cc3o2)c1`, the growth is 102%.

For `COc1cccc2c1[C@H](OC)[C@]13O[C@@]1(C2=O)[C@H](O)[C@H](C)[C@@](O)(C(=O)[C@@H]1O[C@H]1C)[C@@H]3O`, the growth was -39.5% (active).

On to `CCC(=C(c1ccc(OCCN(C)C)cc1)c1ccc(OCCN(C)C)cc1)c1ccc(Cl)cc1`, for which the growth is 7.78% (active).

Regarding `C#CCN(C)CCCOc1ccc(NCc2ccc(C(=O)NO)cc2)cc1Cl`, the growth was 35.5%.

For `C/C(=C(/C)C1CC1CCNC1CCC(NC(=O)OC(C)(C)C)CC1)c1ccccc1` (stereo not given), the growth was 73.7%.

In the case of `COc1ccc(NC2=C(Br)C(=O)C(C)=C(C)C2=O)cc1OC`, the growth was 80.8%.

For the molecule `NS(=O)(=O)c1cccc(Nc2nc(SCC(=O)c3ccc(Cl)cc3)nc3c2CCC3)c1`, the growth is 97.7%.

With `Cc1nc(N)sc1-c1csc(Nc2ccc(C(F)(F)F)cc2)n1`, the growth is 27%.

With `N#CC1=C2NCCCNc3oc(nc3C#N)Cc3ccccc3CC(=N1)O2`, the growth was 99.5%.

As for `COc1ccc2[nH]cc(/C=N/Nc3ccnc4cc(Cl)ccc34)c2c1`, the growth was -96.5% (active).

Take `Cn1cc(C2=C(c3coc4cc(Br)ccc34)C(=O)NC2=O)c2ccccc21`: the growth was 67%.

Regarding `CC(Nc1c(C#N)cnc2ccc(-c3cncc(O)c3)cc12)c1ccccc1` (stereo not given), the growth is -13.6% (active).

In the case of `Cc1[nH]c(C(=O)Nc2ccccc2OCc2cccc(C(=O)NCCN)c2)cc1Cl`, the growth is 105%.

Take `O=C(/C=C/c1cccc(C(F)(F)F)c1)Nc1cccc(C(F)(F)F)c1`: the growth was 50.1%.

`CCN(CC)c1ccc(/C=N/NC(=O)c2ccc(S(N)(=O)=O)cc2)cc1`: the growth is 23.6%.

For the molecule `NC(=S)n1c(=O)n(-c2cccc(C(F)(F)F)c2)c(=O)c2cc(-c3ccc(F)cc3F)ccc21`, the growth was 5.19% (active).

As to `O=C(/C=C/C=C/c1csc(Br)n1)NO`, the growth was 102%.

`CC(=C(c1ccc(OCCCN(C)C)cc1)c1ccc(OCCCN(C)C)cc1)c1ccc(Cl)cc1`: the growth is 94.7%.

Take `CN(C)CCNc1ccc2ncc(C#Cc3cncc(C(=O)Nc4ccc(CN5CCN(C)CC5)c(C(F)(F)F)c4)c3)n2n1`: the growth was 7.33% (active).

Consider `COc1ccc(/C=N/NC(=O)CSc2nc(-c3cnccn3)cc(-c3cccs3)c2C#N)cc1OC`, for which the growth was 85.9%.

In the case of `NS(=O)(=O)c1ccc(Nc2nc(Nc3ccccc3)nc(N3N=C(c4ccc(Cl)cc4)CC3c3ccc(Cl)cc3)n2)cc1` (stereo not given), the growth is 56.9%.

As for `O=C(CCCCCCN1CC(=O)N2[C@@H](c3ccccc3Br)c3[nH]c4ccccc4c3C[C@H]2C1=O)NO`, the growth is 62.5%.
